According to PubChem BioAssay AID463173 (ICCB-Longwood Screening Facility, Harvard Medical School, 2010):
About 4,300 (8.3%) of roughly 52,000 compounds were called active. The sample as a whole holds a higher share of actives than the screen did. A number with no mark means an inactive call. Rule as the data show it: active = survival mostly below about 52% (no sharp cut-off); inactive = mostly above about 56%.

tested on: DeltatarO mutant; assay: growth inhibition of S. aureus wild type versus tarO mutant, primary screen, teichoic acid synthesis inhibitors, RN4220, OD600 (AID 463173); conditions: OD600, 18 h, stronger effect = lower value, screened at 18.75 µg/mL (by protocol)

| Compound | survival |
| --- | --- |
| Cc1nc2sccn2c(=O)c1S(=O)(=O)Nc1cc(Cl)ccc1O | 51% |
| CCOC(=O)c1ccc(NC(=O)c2sc3ccccc3c2Cl)cc1 | 67% |
| COc1cccc(OCc2nc3ccccc3n2Cc2ccccc2)c1 | 62% |
| CCOc1ccc(NC(=O)CCc2c(C)nc3cc(-c4ccc(Cl)cc4)nn3c2C)cc1 | 35% (active) |
| CCC(C)NC(=O)Cn1c(=O)n(CCCC(=O)NCc2ccc(C)cc2)c(=O)c2ccccc21 (centres undefined) | 94% |
| COc1ccc(OC)c(NC(=O)Cc2c(C(=O)O)[nH]c3ccc(Cl)cc23)c1 | 54% |
| COc1ccc2cc(-c3nc(Cl)c4c5c(sc4n3)CCCC5)c(=O)oc2c1 | 76% |
| CC(=O)c1cccc(NC(=O)c2nc3ccccc3nc2N2CCCCC2)c1 | 71% |
| Cc1ccc2nc(COc3cccc(NC(=O)Nc4ccc(C)c(Cl)c4)c3)cc(=O)n2c1 | 25% (active) |
| COc1ccc(Nc2nc(N)c3cc(OC)c(OC)cc3n2)cc1 | 87% |
| CC1CCN(C(=O)c2c(NC(=O)c3ccccc3F)sc3c2CCC(C(C)(C)C)C3)CC1 (centres undefined) | -4% (active) |
| CCSc1ncc(Cl)c(C(=O)Nc2c(C(=O)Nc3cccc(C)c3)oc3ccccc23)n1 | 109% |
| O=C(Cc1ccccc1)Nc1nnc2n1CCS2 | 71% |
| CC1CCN(C(=O)CSc2n[nH]c(-c3ccc(F)cc3)n2)CC1 | 92% |
| CCCCNC(=O)C1CCN(c2nc3ccccc3nc2C(F)(F)F)CC1 | 115% |
| COc1ccc(C(=O)NCC(c2cccnc2)N2CCN(c3ccccc3F)CC2)cc1OC (centres undefined) | 86% |
| COc1ccc2c(c1)c1c(c(=O)n(-c3ccc(F)c(Cl)c3)c(=O)n1Cc1ccccc1C)n2C | 83% |
| CCOC(=O)c1ccc(NC(=O)CSc2nc(C)c(Cc3ccccc3)c(=O)[nH]2)cc1 | 45% (active) |
| CCOc1ccc(CC(=O)NCc2ccc3c(c2)CCN3C(=O)c2ccccc2)cc1OCC | 72% |
| CCOC(=O)c1c(NC(=O)c2cc(OC)c(OC)c(OC)c2)sc2c1CCCC2 | 81% |
| Cc1ccc(CNC(=O)c2c(-c3cccc(Br)c3)noc2C)o1 | 87% |
| COC(=O)C1CC(=O)N(c2ccccc2)C1 (centres undefined) | 72% |
| Cc1ccc(-c2nc(CCNC(=O)C(=O)Nc3ccc(C)c(Cl)c3)cs2)cc1 | 60% |

| Compound | survival |
| --- | --- |
| CCOc1ccc(Nc2c(S(=O)(=O)c3ccc(C)cc3)cnc3ccc(OC)cc23)cc1 | 59% |
| CC1(C)C(=O)N(CC(=O)Nc2ccc(Br)cc2F)c2ccccc21 | 89% |
| CC1=C(c2ccc(C)c(C)c2)S(=O)(=O)N=C1N1CCC(C(=O)NC(C)c2ccccc2)CC1 (centres undefined) | 84% |
| COc1ccc(NC(=O)CCn2c(=O)c3cccn3c3cccnc32)cc1Cl | 85% |
| O=S(=O)(c1ccc2oc(-c3cccnc3)nc2c1)c1ccc2oc(-c3cccnc3)nc2c1 | 64% |
| CC(C)Oc1ccc(C(=O)Nc2nnc3n2CCS3)cc1 | 124% |
| CCn1c(O)c(/C=C/c2nc3ccccc3n2CC)sc1=S | 78% |
| Cc1ccc2oc(=O)n(Cc3ccccc3Cl)c2c1 | -3% (active) |
| COc1ccc(-n2c(=O)c3c4c(sc3n(Cc3ccccc3)c2=O)CN(C(C)=O)CC4)cc1OC | 67% |
| O=C(CCn1cnc2onc(-c3ccc(F)cc3)c2c1=O)Nc1cccc(C(F)(F)F)c1 | 96% |
| Cc1cccc(N2CCN(CC(=O)NCc3cccs3)CC2)c1C | 101% |
| c1ccc(Nc2c(-c3c[nH]c4ccccc34)nc3ccccn23)cc1 | 54% (active) |
| O=C(NCC(c1ccccc1)c1ccccc1)c1nn(-c2ccccc2F)nc1CO | 104% |
| CCc1ccc2oc(-c3cc(NC(=O)c4cccs4)ccc3Cl)nc2c1 | 19% (active) |
| Cc1ccc(OCCSc2nc3ccccc3n2CC(=O)N2CCOCC2)c(C)c1 | 93% |
| CN1C(=O)Cc2cc(S(=O)(=O)CCC(=O)Nc3ccc(OC(F)(F)F)cc3)ccc21 | 71% |
| Cc1ccc(C(=O)Nc2nnc(S(=O)(=O)N(C)Cc3ccco3)s2)cc1 | 39% (active) |
| O=C(NCc1cccc(Cl)c1)c1ccc(NC(=O)N2CCSc3ccccc32)cc1 | 57% |
| Cc1ccc2cccc(NC(=O)COc3ccccc3Cl)c2n1 | 179% |
| CN(C)C(=O)CSc1n[nH]c(-c2ccccc2)n1 | 103% |
| O=C(NCc1ccccc1Cl)NCc1noc2ccccc12 | 45% |
| COc1ccc(N2CCOCC2)cc1 | 89% |
| O=C1CC(c2nc(-c3ccc(Cl)cc3)no2)CN1c1ccc2c(c1)OCCO2 (centres undefined) | 115% |

| Compound | survival |
| --- | --- |
| CC(C)NC(=O)Cn1ncn2c(cc3cc(F)ccc32)c1=O | 82% |
| O=C(N/C(=C\c1ccc(F)cc1)C(=O)N1CCOCC1)c1ccccc1 | 98% |
| COc1ccc(C(=O)NC(c2ccccc2Cl)c2cc(Cl)c3cccnc3c2O)cc1 (centres undefined) | 92% |
| O=C(O)c1cc(-c2ccccc2)nn1Cc1ccccc1 | 73% |
| COc1ccc(NS(=O)(=O)c2ccc3c(c2)[C@H]2C=CC[C@H]2[C@@H](c2ccc(C(=O)O)cc2)N3)cc1 | 72% |
| Cc1oc(C(=O)O)cc1CSC(C)C(=O)O (centres undefined) | 88% |
| Cc1cccc(NC(=O)N2CCC(CN3CCCCCC3)CC2)c1C | 81% |
| Cc1ccc(Sc2c(C)nn(-c3ccccc3)c2OC(=O)C(C)(C)C)cc1 | -10% (active) |
| COc1ccc(CCN(Cc2cc3cc(C)ccc3n3nnnc23)C(=O)N(C)C)cc1OC | 86% |
| CC(C)c1ccc(Nc2cc(C(=O)NCCc3ccccc3)c3ccccc3n2)cc1 | 81% |
| CCOc1ccc(OCc2ccc(C(=O)Nc3cc(OC)c(OC)c(OC)c3)o2)cc1 | 54% (active) |
| CSc1ccccc1NC(=O)CSc1ncccn1 | 108% |
| Cc1cc(=O)[nH]c2nnc(SCC(=O)Nc3cc(C(F)(F)F)ccc3Cl)n12 | 116% |
| Fc1cccc(-c2nnn3c2nc(NC2CCCCC2)c2ccccc23)c1 | 59% |
| Cc1cc(C)cc(OCCCn2c(CCNC(=O)C3CCCCC3)nc3ccccc32)c1 | 35% |
| O=S(=O)(c1ccc(Cl)cc1)c1nc(-c2ccccc2)oc1N1CCN(c2ccccc2)CC1 | 86% |
| COc1ccc(-c2nc(SCC(=O)NC(C)CCc3ccccc3)n[nH]2)cc1 (centres undefined) | 17% (active) |
| CCOCCCNC(=O)CN1C(=O)COc2ccc(S(=O)(=O)N3CCCC3)cc21 | 87% |
| COc1ccc(NC(=O)N(Cc2ccco2)C2CCN(C(C)=O)CC2)c(OC)c1 | 88% |
| Cc1nnc(NC(=O)c2ccccc2)s1 | 71% |
| Cc1ccc(CCNC(=O)CCn2nc(-c3ccc(C)cc3)ccc2=O)cc1 | 94% |
| CCOc1ccc(-c2cn3c(n2)sc2cc(C(=O)NCCc4ccc(OC)c(OC)c4)ccc23)cc1 | 49% (active) |
| Cc1ccc(CN(C(=O)COc2cccc([N+](=O)[O-])c2)c2ccccn2)o1 | 62% |

| Compound | survival |
| --- | --- |
| CCOc1ccccc1N1CC(c2nc3ccccc3n2CCCCOc2cc(C)ccc2C)CC1=O (centres undefined) | 47% (active) |
| Cn1nnnc1SCCCNCc1ccccc1OCc1ccc(Cl)cc1 | 66% |
| O=C(NC1CCCCC1)/C(=N\O)c1ccccn1 | 97% |
| O=C(Nc1ccc(F)cc1)Nc1ccc2snnc2c1 | 19% (active) |
| Cc1cccc(-c2noc(-c3ccccc3OCC(=O)Nc3ccccc3[N+](=O)[O-])n2)c1 | 94% |
| CCc1ccc(CN(C(=O)c2cc(=O)c3ccc(C)cc3o2)C2CCS(=O)(=O)C2)cc1 (centres undefined) | 107% |
| Cc1cc(C)cc(-n2c(SCC(N)=O)nc3c(oc4ccccc43)c2=O)c1 | 97% |
| N#Cc1ccc(-c2cccs2)nc1SCc1c(F)cccc1Cl | 36% (active) |
| O=C(NCCc1csc(-c2ccc(Cl)cc2)n1)c1cccs1 | 89% |
| CCc1ccc(NC(=O)CSc2nc(-c3ccccc3)c(C#N)c(=O)[nH]2)cc1 | 78% |
| COc1ccc(N2CCN(C(=O)c3cn(C)c4ccc(S(=O)(=O)N(C)C5CCCCC5)cc4c3=O)CC2)cc1 | 93% |
| Cc1ccc(CNC(=O)c2nc(SCc3cccc(C)c3)ncc2Cl)cc1 | 117% |
| CCOc1ccccc1NC(=O)Cn1ncc2c([nH]c3ccccc32)c1=O | 126% |
| CSc1nc(=O)c2c(n1C)NC(=O)CC2c1ccccc1OC(C)C (centres undefined) | 46% |
| COc1ccccc1Cn1c(C2CC(=O)N(c3ccccc3OC)C2)nc2ccccc21 (centres undefined) | 49% |
| CC(=O)c1ccc(N2CCN(C(=O)c3ccc(Cn4c(=O)[nH]c5ccccc5c4=O)cc3)CC2)cc1 | 100% |
| Nc1ccc(-c2ccc(N)cc2C(F)(F)F)c(C(F)(F)F)c1 | 91% |
| Cc1nc(SCC(=O)Nc2nsc(-c3ccc(C(C)(C)C)cc3)n2)c2c3c(sc2n1)CCCC3 | 78% |
| CC(C)Nc1ccc(-c2nc(-c3ccco3)no2)cc1[N+](=O)[O-] | 107% |
| Cc1ccccc1C(=O)NCC(c1cccnc1)N1CCc2ccccc21 (centres undefined) | 44% (active) |
